# According to the supplement of paper PMC8728848:
# The sample as a whole holds a higher share of the strongest signals than the screen did.
# B1: CFEM-CGl (Candida glabrata), Q6FRS0 (protein)
# chain: VLATPPACLLACVAQVSKQSSQCHTLNQVGCFCENENTAIKNCLDSICPNGNSDAAYTAFKNSCGDVGKAVASV
# Legend:
# Assay in all cases: glycan array binding signal (z-score within array); higher = stronger binding
# Settings in all cases: glycan notation: IUPAC condensed, linker removed
# [1] = target: Fuc(a1-2)Gal(b1-3)GalNAc(a1-3)[Fuc(a1-2)]Gal(b1-4)Glc
# Procedure, shortened: (§1)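 From the Consortium for Functional Glycomics database, 3228 arrays were curated, keeping only those whose protein sequence was available. Binding is given as a within-array Z-score averaged across arrays sharing a protein sequence and across linkers. Negative Z-scores can be read as non-binding.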
# [2] = target: Fuc(a1-2)Gal(b1-3)GlcNAc(b1-2)Man(a1-3)[Fuc(a1-2)Gal(b1-3)GlcNAc(b1-2)Man(a1-6)]Man(b1-4)GlcNAc(b1-4)[Fuc(a1-6)]GlcNAc
# Procedure, shortened: as §1
# [3] = target: Fuc(a1-2)Gal(b1-4)GlcNAc(b1-3)Gal(b1-4)GlcNAc
# Procedure, shortened: as §1
# [4] = target: Fuc(a1-2)Gal(b1-4)GlcNAc(b1-3)Gal(b1-4)GlcNAc(b1-2)Man(a1-3)[Fuc(a1-2)Gal(b1-4)GlcNAc(b1-3)Gal(b1-4)GlcNAc(b1-2)Man(a1-6)]Man(b1-4)GlcNAc(b1-4)GlcNAc
# Procedure, shortened: as §1
# [5] = target: Fuc(a1-2)Gal(b1-4)GlcNAc(b1-3)GalNAc
# Procedure, shortened: as §1
# [6] = target: Fuc(a1-2)Gal(b1-4)GlcNAc(b1-6)GalNAc
# Procedure, shortened: as §1
# [7] = target: Fuc(a1-2)Gal(b1-4)GlcNAc6S
# Procedure, shortened: as §1
# [8] = target: Fuc(a1-2)[GalNAc(a1-3)]Gal(b1-3)GalNAc(a1-3)[Fuc(a1-2)]Gal(b1-4)GlcNAc
# Procedure, shortened: as §1
# [9] = target: Fuc(a1-2)[GalNAc(a1-3)]Gal(b1-4)GlcNAc(b1-2)Man(a1-3)[Fuc(a1-2)[GalNAc(a1-3)]Gal(b1-4)GlcNAc(b1-2)Man(a1-6)]Man(b1-4)GlcNAc(b1-4)[Fuc(a1-6)]GlcNAc
# Procedure, shortened: as §1
# [10] = target: Fuc(a1-2)[GalNAc(a1-3)]Gal(b1-4)[Fuc(a1-3)]GlcNAc(b1-3)GalNAc
# Procedure, shortened: as §1
# [11] = target: Fuc(a1-3)[Gal(b1-4)]GlcNAc(b1-2)Man(a1-3)[Fuc(a1-3)[Gal(b1-4)]GlcNAc(b1-2)Man(a1-6)]Man(b1-4)GlcNAc(b1-4)[Fuc(a1-6)]GlcNAc
# Procedure, shortened: as §1
# [12] = target: Fuc(a1-3)[Gal(b1-4)]GlcNAc(b1-3)Gal(b1-3)[Fuc(a1-4)]GlcNAc
# Procedure, shortened: as §1
# [13] = target: Fuc(b1-3)GlcNAc
# Procedure, shortened: as §1
# [14] = target: Gal(a1-4)Gal(b1-4)Glc
# Procedure, shortened: as §1
# [15] = target: Gal(b1-3)Gal
# Procedure, shortened: as §1
# [16] = target: Gal(b1-3)Gal(b1-4)GlcNAc
# Procedure, shortened: as §1
# [17] = target: Gal(b1-3)GalNAc(a1-3)[Fuc(a1-2)]Gal(b1-4)Glc
# Procedure, shortened: as §1
# [18] = target: Gal(b1-3)GalNAc(b1-3)Gal
# Procedure, shortened: as §1
# [19] = target: Gal(b1-3)GalNAc(b1-4)Gal(b1-4)Glc
# Procedure, shortened: as §1
# [20] = target: Gal(b1-3)GlcNAc(b1-2)Man(a1-3)[Gal(b1-3)GlcNAc(b1-2)Man(a1-6)]Man(b1-4)GlcNAc(b1-4)GlcNAc
# Procedure, shortened: as §1
# [21] = target: Gal(b1-3)GlcNAc(b1-3)Gal(b1-4)[Fuc(a1-3)]GlcNAc
# Procedure, shortened: as §1
# [22] = target: Gal(b1-3)[Fuc(a1-4)]GlcNAc(b1-2)Man(a1-3)[Gal(b1-3)[Fuc(a1-4)]GlcNAc(b1-2)Man(a1-6)]Man(b1-4)GlcNAc(b1-4)[Fuc(a1-6)]GlcNAc
# Procedure, shortened: as §1
# [23] = target: Gal(b1-3)[Neu5Ac(a2-6)]GalNAc
# Procedure, shortened: as §1
# [24] = target: Gal(b1-4)GlcNAc(b1-3)Gal(b1-4)GlcNAc(b1-2)Man(a1-3)[Gal(b1-4)GlcNAc(b1-3)Gal(b1-4)GlcNAc(b1-2)Man(a1-6)]Man(b1-4)GlcNAc(b1-4)GlcNAc
# Procedure, shortened: as §1
# [25] = target: Gal(b1-4)GlcNAc(b1-3)Gal(b1-4)GlcNAc(b1-3)Gal(b1-4)GlcNAc(b1-3)Gal(b1-4)GlcNAc(b1-2)[Gal(b1-4)GlcNAc(b1-3)Gal(b1-4)GlcNAc(b1-3)Gal(b1-4)GlcNAc(b1-3)Gal(b1-4)GlcNAc(b1-6)]Man(a1-6)[Gal(b1-4)GlcNAc(b1-3)Gal(b1-4)GlcNAc(b1-3)Gal(b1-4)GlcNAc(b1-3)Gal(b1-4)GlcNAc(b1-2)Man(a1-3)]Man(b1-4)GlcNAc(b1-4)[Fuc(a1-6)]GlcNAc
# Procedure, shortened: as §1
# [26] = target: Gal(b1-4)GlcNAc(b1-3)Gal(b1-4)GlcNAc(b1-3)GalNAc
# Procedure, shortened: as §1
# [27] = target: Gal(b1-4)GlcNAc(b1-3)Gal(b1-4)[Fuc(a1-3)]GlcNAc(b1-3)Gal(b1-4)[Fuc(a1-3)]GlcNAc
# Procedure, shortened: as §1
# [28] = target: Gal(b1-4)GlcNAc(b1-3)[Gal(b1-4)GlcNAc(b1-6)]Gal(b1-4)GlcNAc
# Procedure, shortened: as §1
# [29] = target: Gal3S(b1-4)[Fuc(a1-3)]GlcNAc
# Procedure, shortened: as §1
# [30] = target: GlcA(b1-3)GlcNAc
# Procedure, shortened: as §1
# [31] = target: GlcNAc(a1-4)Gal(b1-4)GlcNAc(b1-3)Gal(b1-4)Glc
# Procedure, shortened: as §1
# [32] = target: GlcNAc(b1-2)[GlcNAc(b1-4)]Man(a1-3)[GlcNAc(b1-4)][GlcNAc(b1-2)[GlcNAc(b1-6)]Man(a1-6)]Man(b1-4)GlcNAc(b1-4)[Fuc(a1-6)]GlcNAc
# Procedure, shortened: as §1
# [33] = target: GlcNAc(b1-3)Gal(b1-4)GlcNAc(b1-3)Gal(b1-4)GlcNAc(b1-2)Man(a1-3)[GlcNAc(b1-3)Gal(b1-4)GlcNAc(b1-3)Gal(b1-4)GlcNAc(b1-2)Man(a1-6)]Man(b1-4)GlcNAc(b1-4)GlcNAc
# Procedure, shortened: as §1
# [34] = target: GlcNAc(b1-3)Gal(b1-4)GlcNAc(b1-3)Gal(b1-4)GlcNAc(b1-3)Gal(b1-4)GlcNAc(b1-3)Gal(b1-4)GlcNAc(b1-2)Man(a1-3)[GlcNAc(b1-3)Gal(b1-4)GlcNAc(b1-3)Gal(b1-4)GlcNAc(b1-3)Gal(b1-4)GlcNAc(b1-3)Gal(b1-4)GlcNAc(b1-2)Man(a1-6)]Man(b1-4)GlcNAc(b1-4)GlcNAc
# Procedure, shortened: as §1
# [35] = target: GlcNAc(b1-3)[GlcNAc(b1-6)]Gal(b1-4)GlcNAc
# Procedure, shortened: as §1
# [36] = target: GlcNAc(b1-4)GlcNAc(b1-4)GlcNAc(b1-4)GlcNAc(b1-4)GlcNAc(b1-4)GlcNAc
# Procedure, shortened: as §1
# [37] = target: Kdn(a2-3)Gal(b1-3)GlcNAc
# Procedure, shortened: as §1
# [38] = target: Man(a1-3)[Man(a1-6)]Man(a1-6)[Man(a1-3)]Man(b1-4)GlcNAc(b1-4)GlcNAc
# Procedure, shortened: as §1
# [39] = target: Neu5Ac(a2-3)Gal(b1-3)GalNAc(b1-4)[Neu5Ac(a2-8)Neu5Ac(a2-3)]Gal(b1-4)Glc
# Procedure, shortened: as §1
# [40] = target: Neu5Ac(a2-3)Gal(b1-3)GalNAc6S
# Procedure, shortened: as §1
# [41] = target: Neu5Ac(a2-3)Gal(b1-3)GlcNAc(b1-3)Gal(b1-4)GlcNAc
# Procedure, shortened: as §1
# [42] = target: Neu5Ac(a2-3)Gal(b1-3)[Fuc(a1-4)]GlcNAc
# Procedure, shortened: as §1
# [43] = target: Neu5Ac(a2-3)Gal(b1-4)GlcNAc(b1-2)Man(a1-3)[Neu5Ac(a2-3)Gal(b1-4)GlcNAc(b1-2)Man(a1-6)]Man(b1-4)GlcNAc(b1-4)GlcNAc
# Procedure, shortened: as §1
# [44] = target: Neu5Ac(a2-3)Gal(b1-4)GlcNAc6S
# Procedure, shortened: as §1
# [45] = target: Neu5Ac(a2-3)Gal(b1-4)[Fuc(a1-3)]GlcNAc(b1-3)Gal
# Procedure, shortened: as §1
# [46] = target: Neu5Ac(a2-3)Gal(b1-4)[Fuc(a1-3)]GlcNAc(b1-3)GalNAc
# Procedure, shortened: as §1
# [47] = target: Neu5Ac(a2-3)Gal(b1-4)[Fuc(a1-3)]GlcNAc(b1-6)[Gal(b1-3)]GalNAc
# Procedure, shortened: as §1
# [48] = target: Neu5Ac(a2-3)GalNAc(b1-4)GlcNAc
# Procedure, shortened: as §1
# [49] = target: Neu5Ac(a2-3)[Neu5Ac(a2-6)]GalNAc
# Procedure, shortened: as §1
# [50] = target: Neu5Ac(a2-6)Gal(b1-3)GlcNAc(b1-3)[Gal(b1-4)GlcNAc(b1-6)]Gal(b1-4)Glc
# Procedure, shortened: as §1
# [51] = target: Neu5Ac(a2-6)Gal(b1-4)GlcNAc(b1-3)Gal(b1-4)GlcNAc(b1-3)Gal(b1-4)GlcNAc(b1-2)Man(a1-3)[Neu5Ac(a2-6)Gal(b1-4)GlcNAc(b1-3)Gal(b1-4)GlcNAc(b1-3)Gal(b1-4)GlcNAc(b1-2)Man(a1-6)]GalNAc
# Procedure, shortened: as §1
# [52] = target: Neu5Ac(b2-6)GalNAc
# Procedure, shortened: as §1
# [53] = target: Neu5Ac9Ac(a2-3)Gal(b1-4)GlcNAc
# Procedure, shortened: as §1
# [54] = target: Neu5Gc(a2-3)Gal(b1-4)GlcNAc
# Procedure, shortened: as §1
binder,measurement,setting,value
B1,glycan array binding signal (z-score),[1],-0.334
same,glycan array binding signal (z-score),[2],-0.163
same,glycan array binding signal (z-score),[3],-0.233
same,glycan array binding signal (z-score),[4],-0.168
same,glycan array binding signal (z-score),[5],8.8
same,glycan array binding signal (z-score),[6],0.206
same,glycan array binding signal (z-score),[7],-0.397
same,glycan array binding signal (z-score),[8],-0.609
same,glycan array binding signal (z-score),[9],-0.183
same,glycan array binding signal (z-score),[10],4.55
same,glycan array binding signal (z-score),[11],-0.347
same,glycan array binding signal (z-score),[12],-0.484
same,glycan array binding signal (z-score),[13],-0.346
same,glycan array binding signal (z-score),[14],-0.153
same,glycan array binding signal (z-score),[15],3.15
same,glycan array binding signal (z-score),[16],2.81
same,glycan array binding signal (z-score),[17],0.176
same,glycan array binding signal (z-score),[18],6.73
same,glycan array binding signal (z-score),[19],9.88
same,glycan array binding signal (z-score),[20],-0.248
same,glycan array binding signal (z-score),[21],-0.497
same,glycan array binding signal (z-score),[22],-0.165
same,glycan array binding signal (z-score),[23],2.93
same,glycan array binding signal (z-score),[24],4.99
same,glycan array binding signal (z-score),[25],0.09
same,glycan array binding signal (z-score),[26],0.84
same,glycan array binding signal (z-score),[27],-0.249
same,glycan array binding signal (z-score),[28],-0.249
same,glycan array binding signal (z-score),[29],-0.353
same,glycan array binding signal (z-score),[30],-0.457
same,glycan array binding signal (z-score),[31],-0.384
same,glycan array binding signal (z-score),[32],-0.628
same,glycan array binding signal (z-score),[33],3.84
same,glycan array binding signal (z-score),[34],-0.264
same,glycan array binding signal (z-score),[35],-0.258
same,glycan array binding signal (z-score),[36],0.197
same,glycan array binding signal (z-score),[37],-0.288
same,glycan array binding signal (z-score),[38],-0.003
same,glycan array binding signal (z-score),[39],-0.372
same,glycan array binding signal (z-score),[40],0.752
same,glycan array binding signal (z-score),[41],-0.343
same,glycan array binding signal (z-score),[42],-0.12
same,glycan array binding signal (z-score),[43],-0.517
same,glycan array binding signal (z-score),[44],-0.111
same,glycan array binding signal (z-score),[45],-0.311
same,glycan array binding signal (z-score),[46],3.44
same,glycan array binding signal (z-score),[47],0.977
same,glycan array binding signal (z-score),[48],-0.449
same,glycan array binding signal (z-score),[49],-0.425
same,glycan array binding signal (z-score),[50],-0.355
same,glycan array binding signal (z-score),[51],4.31
same,glycan array binding signal (z-score),[52],0.161
same,glycan array binding signal (z-score),[53],-0.485
same,glycan array binding signal (z-score),[54],-0.194
